A short description of test [1]: sensitizers of A549 cells to miR-34 induction, primary screen, imaging, A549 dox-inducible miR-34, nuclei and caspase counts (AID 1347080). The conditions noted are these: A549 miR-34 inducible, Hoechst nuclei count, 48 h.
Test [2] in a line: survival rescue of mitochondrial mutant cells in low glucose, primary screen, MELAS cybrids, Rieske KO mouse fibroblasts, CellTiter-Glo (AID 1508586;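 active means mean z-score across replicates of 1.96 or higher in either the MELAS or the Rieske mutant cell line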;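 further: z relative to plate mean and SD of compound and empty wells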).
Test [3] concerns the target NAD(+) hydrolase SARM1 (Homo sapiens) (UniProt Q6SZW1). As to the kind of experiment: SARM1 TIR NADase inhibitors, cell lysate, NAD-Glo luminescence (AID 1508614;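 active means compound whose remaining NAD level is above about 45 nM, limit read from the data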). The conditions noted are these: SAM-TIR HEK293T lysate NADase, at 1 µM, stronger effect = higher value.
Test [4] concerns the target Mitogen-activated protein kinase 7 (Homo sapiens) (UniProt Q13164). Nature of the test: ERK5 transactivation activators in reporter cells, primary screen, cell-based, HTS (AID 1508626;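 active means luciferase signal above three times the same-plate solvent-only control wells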;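 further: luciferase driven by Gal4-ERK5 fusion binding five Gal4 sites before minimal TATA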). The following applies: HeLa Gal4-ERK5 transactivation, 18 h, at 5 µM, stronger effect = higher value.
Test [5] in a line: phospholipid biosynthesis inhibitors in animal cells, primary screen, cell-based, LOPAC library, screen 4 (AID 1347384; call rule not given here). The following applies: phospholipid biosynthesis inhibition screen, at 10 µM.
The nature of test [6]: viability rescue of complex I mutant cybrids, primary screen, cell-based, galactose medium, ATP luminescence (AID 1645843;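 active means z-score of at least 1.8 in each of two replicates, scored against plate mean and spread of sample wells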;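 further: positive z means more ATP and so rescue of galactose-driven cybrid death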). The conditions noted are these: complex I mutant cybrid cells, 72 h, stronger effect = higher value.
Where [7] appears, read: stronger effect = lower value, cell number ratio, induced over uninduced.
Setting [8] is: measured here: relative caspase fold change +Dox/-Dox.
Where [9] appears, read: measured here: total cells with miR-34 induction, stronger effect = lower value.
The mark [10] stands for this setting: measured here: total cells without miR-34 induction.
[11] abbreviates: MELAS cybrid survival, CellTiter-Glo 48 h, stronger effect = higher value.
The mark [12] stands for this setting: Rieske KO mouse fibroblast survival, CellTiter-Glo 72 h.

The source of these data is PubChem BioAssay.

Several values for one entry are separate records, joined by “and”; a condition that tells them apart may be missing. Identical values can stand only once. A structure can be active in one record and inactive in another. Activity calls are given as the source filed them.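 How the source made its calls, unless noted: active means compounds whose cell count with miR-34 switched on is under 0.7 times the count with it off; inactive means the rest.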

NAD(+) hydrolase SARM1 (Homo sapiens), sequence (Q6SZW1 whole entry, looked up, the tested form may be a part): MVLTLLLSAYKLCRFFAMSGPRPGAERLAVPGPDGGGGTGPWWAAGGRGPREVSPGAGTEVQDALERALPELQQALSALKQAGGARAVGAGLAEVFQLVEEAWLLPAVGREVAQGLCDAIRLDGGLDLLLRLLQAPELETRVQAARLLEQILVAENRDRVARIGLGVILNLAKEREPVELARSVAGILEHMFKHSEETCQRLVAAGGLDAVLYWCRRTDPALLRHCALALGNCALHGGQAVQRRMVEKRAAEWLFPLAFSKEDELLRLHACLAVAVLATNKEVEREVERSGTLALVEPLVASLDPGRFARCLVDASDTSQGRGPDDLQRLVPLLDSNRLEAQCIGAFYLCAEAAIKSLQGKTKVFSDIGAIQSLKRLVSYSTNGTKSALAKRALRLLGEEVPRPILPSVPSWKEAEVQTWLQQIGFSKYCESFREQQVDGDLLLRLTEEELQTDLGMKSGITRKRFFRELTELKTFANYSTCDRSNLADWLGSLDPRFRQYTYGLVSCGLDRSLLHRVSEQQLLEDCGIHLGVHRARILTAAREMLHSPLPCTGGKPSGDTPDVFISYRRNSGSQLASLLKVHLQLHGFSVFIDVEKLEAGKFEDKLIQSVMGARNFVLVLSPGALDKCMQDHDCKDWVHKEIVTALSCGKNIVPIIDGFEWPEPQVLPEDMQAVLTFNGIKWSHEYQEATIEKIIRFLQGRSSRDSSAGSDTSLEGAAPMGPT
Mitogen-activated protein kinase 7 (Homo sapiens), sequence (Q13164 whole entry, looked up, the tested form may be a part): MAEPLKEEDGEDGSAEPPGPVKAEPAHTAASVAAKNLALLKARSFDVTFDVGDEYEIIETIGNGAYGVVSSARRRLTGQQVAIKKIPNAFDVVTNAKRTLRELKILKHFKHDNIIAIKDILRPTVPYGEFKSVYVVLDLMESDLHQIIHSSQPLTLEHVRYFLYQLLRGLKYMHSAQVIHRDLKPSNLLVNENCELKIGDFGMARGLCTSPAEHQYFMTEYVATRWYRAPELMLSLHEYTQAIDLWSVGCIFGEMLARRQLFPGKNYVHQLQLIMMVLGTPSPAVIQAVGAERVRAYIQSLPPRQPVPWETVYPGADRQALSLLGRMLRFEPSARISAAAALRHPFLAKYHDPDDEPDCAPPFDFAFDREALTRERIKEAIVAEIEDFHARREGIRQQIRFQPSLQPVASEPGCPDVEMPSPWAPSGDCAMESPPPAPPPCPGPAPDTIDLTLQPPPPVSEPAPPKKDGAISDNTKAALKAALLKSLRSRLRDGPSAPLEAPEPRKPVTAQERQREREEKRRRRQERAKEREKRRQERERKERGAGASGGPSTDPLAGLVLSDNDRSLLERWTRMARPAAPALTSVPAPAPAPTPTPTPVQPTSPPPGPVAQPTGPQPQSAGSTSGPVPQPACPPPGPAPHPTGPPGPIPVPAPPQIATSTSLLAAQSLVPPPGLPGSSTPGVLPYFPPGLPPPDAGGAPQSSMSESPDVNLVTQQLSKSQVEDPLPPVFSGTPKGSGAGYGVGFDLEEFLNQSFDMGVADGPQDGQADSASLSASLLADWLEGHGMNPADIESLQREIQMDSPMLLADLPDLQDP

As to `CCN(CCCc1ccccc1)CCCc1ccccc1`, the fold change was 0.954 (inactive) and 0.931 (inactive) and 0.904 (inactive) in test [1] (setting [7]); 1.55 and 0.42 and 0.729 in test [1] (setting [8]). Moreover, the cell count in test [1] (setting [9]) is 9190 and 7300 and 10700; in test [1] (setting [10]), 9640 and 7840 and 11900. The z-score in test [2] (setting [11]) was -0.31 (inactive) and -0.215 (inactive); in test [2] (setting [12]), -0.176 and -0.103. Also, the remaining NAD in test [3] was 10 nM (inactive). Besides, the luciferase signal in test [4] is 48 AU (inactive).
As for `CCCCCN(CCCCC)C(=O)C(CCC(=O)O)NC(=O)c1ccc(Cl)c(Cl)c1` (stereo not drawn), the fold change in test [1] (setting [7]) was 1 (inactive) and 0.871 (inactive) and 0.904 (inactive); in test [1] (setting [8]), 0.913 and 1.58 and 1.45. Also, the cell count in test [1] (setting [9]) is 9880 and 9710 and 9580; in test [1] (setting [10]), 9840 and 11100 and 10600. Moreover, the outcome in test [5] was inactive. Also, the z-score in test [2] (setting [11]) was 0.699 (inactive) and -0.377 (inactive); in test [2] (setting [12]), -0.146 and -1.36; in test [6], 2.69 (active) and 0.255 (inactive). The remaining NAD in test [3] was 10 nM (inactive).
Turning to `Nc1c2c(nc3ccccc13)CCCC2O` (stereo not drawn), the fold change was 0.95 (inactive) and 0.845 (inactive) and 0.969 (inactive) in test [1] (setting [7]); 0.943 and 1.26 and 0.952 in test [1] (setting [8]). The cell count in test [1] (setting [9]) is 9940 and 8540 and 10300; in test [1] (setting [10]) it was 10500 and 10100 and 10600. Besides, in test [5], the molecule was called inactive. Also, the z-score is 1.73 (inactive) and -0.394 (inactive) in test [2] (setting [11]); 0.362 and -0.175 in test [2] (setting [12]); 0.445 (inactive) and 0.48 (inactive) in test [6]. For the same molecule, in test [4], the luciferase signal is 36 AU (inactive).
As for `CC[N+](C)(C)Cc1ccccc1Br`, the fold change in test [1] (setting [7]) is 0.896 (inactive); in test [1] (setting [8]) it was 1.09. In addition, the figures for the cell count in test [1] (setting [9]) and in test [1] (setting [10]) were 8620 and 9630, respectively. Moreover, the z-score in test [2] (setting [11]) was 0.582 (inactive); in test [2] (setting [12]), 0.0274.
Consider `NC/C=C/C(=O)O`, for which the fold change in test [1] (setting [7]) is 1.01 (inactive); in test [1] (setting [8]), 1.35. Further, the cell count in test [1] (setting [9]) turned out to be 10300; in test [1] (setting [10]) it was 10200. Also, in test [5], the molecule was called inactive. The luciferase signal in test [4] is 96 AU (inactive). In test [6], the z-score was 0.575 (inactive).
Consider `NS(=O)(=O)c1cc2c(cc1Cl)NC(C1CC3C=CC1C3)NS2(=O)=O` (stereo not drawn), for which the fold change in test [1] (setting [7]) is 0.998 (inactive) and 0.957 (inactive) and 0.847 (inactive); in test [1] (setting [8]), 1.34 and 0.752 and 2.93. The cell count in test [1] (setting [9]) was 9070 and 9210 and 11400; in test [1] (setting [10]), 9090 and 9620 and 13400. Also, the call in test [5] was inactive. Besides, the luciferase signal in test [4] is 84 AU (inactive). Further, the z-score in test [6] is 0.71 (inactive) and 0.55 (inactive).
Turning to `Nc1c2ccccc2nc2ccccc12`, the fold change in test [1] (setting [7]) was 2.19 (inactive); in test [1] (setting [8]), 1. Further, the cell count in test [1] (setting [9]) came out at 782; in test [1] (setting [10]), 356. For the same molecule, the z-score was 2.4 (active) in test [2] (setting [11]) and -1.96 in test [2] (setting [12]). Also, the remaining NAD in test [3] is 10 nM (inactive). For the same molecule, in test [4], the luciferase signal is 92 AU (inactive).
For the molecule `CC[C@]12CCCN3CCc4c(n(c5ccccc45)C(=O)C1)[C@@H]32`, the fold change in test [1] (setting [7]) was 0.89 (inactive); in test [1] (setting [8]), 1.52. Also, the values for the cell count in test [1] (setting [9]) and in test [1] (setting [10]) were 3350 and 3760, respectively. Besides, the z-score in test [2] (setting [11]) is 1.02 (inactive); in test [2] (setting [12]), 0.169.
As for `CN(C)CC[C@@H](c1ccc(Cl)cc1)c1ccccn1`, the figures for the fold change in test [1] (setting [7]) and in test [1] (setting [8]) were 1.01 (inactive) and 1.39, respectively. In addition, the cell count was 9880 in test [1] (setting [9]) and 9740 in test [1] (setting [10]). For the same molecule, the molecule was called inactive in test [5]. The remaining NAD in test [3] was 10 nM (inactive). For the same molecule, in test [4], the luciferase signal was 40 AU (inactive). Besides, the z-score in test [6] is -0.155 (inactive).
With `NCCCC(=O)O`, the fold change in test [1] (setting [7]) is 1.09 (inactive); in test [1] (setting [8]), 1.86. Further, the results for the cell count in test [1] (setting [9]) and in test [1] (setting [10]) were 10000 and 9160, respectively. Further, the outcome in test [5] was inactive. In test [3], the remaining NAD was 10 nM (inactive). Besides, the luciferase signal in test [4] was 56 AU (inactive). The z-score in test [6] was 0.26 (inactive).
Regarding `CCc1c(C)[nH]c2c1C(=O)C(CN1CCOCC1)CC2` (stereo not drawn), the fold change in test [1] (setting [7]) was 1.14 (inactive) and 0.913 (inactive) and 0.969 (inactive); in test [1] (setting [8]), 1.35 and 0.853 and 0.538. The cell count is 11100 and 9250 and 9310 in test [1] (setting [9]); 9700 and 10100 and 9610 in test [1] (setting [10]). In addition, the result in test [5] was inactive. In addition, the z-score was 0.0774 (inactive) in test [2] (setting [11]); -0.448 in test [2] (setting [12]); 0.39 (inactive) and -0.105 (inactive) in test [6].
As for `Cc1nc2sccn2c(=O)c1CCN1CCC(=C(c2ccc(F)cc2)c2ccc(F)cc2)CC1`, the fold change in test [1] (setting [7]) is 1.04 (inactive) and 0.919 (inactive) and 0.754 (inactive); in test [1] (setting [8]), 0.73 and 0.904 and 7.37. The cell count was 8680 and 6720 and 10000 in test [1] (setting [9]); 8330 and 7320 and 13300 in test [1] (setting [10]). In addition, in test [5], the call was inactive. Moreover, the remaining NAD in test [3] was 10 nM (inactive). Besides, the luciferase signal in test [4] was 152 AU (active). The z-score in test [6] was -1.37 (inactive) and -0.82 (inactive).
`Cc1cc(=O)[nH]c(=S)[nH]1`: the fold change in test [1] (setting [7]) was 0.999 (inactive) and 0.935 (inactive); in test [1] (setting [8]), 0.275 and 0.458. In addition, the cell count in test [1] (setting [9]) is 8050 and 11700; in test [1] (setting [10]), 8060 and 12500. Besides, the z-score is 0.105 (inactive) in test [2] (setting [11]) and -0.199 in test [2] (setting [12]). For the same molecule, in test [3], the remaining NAD is 10 nM (inactive). In addition, the luciferase signal in test [4] is 100 AU (inactive).
As for `CCN1CCC[C@H]1CNC(=O)c1cc(S(N)(=O)=O)ccc1OC`, the fold change in test [1] (setting [7]) is 1.01 (inactive) and 0.997 (inactive) and 0.936 (inactive); in test [1] (setting [8]), 1.51 and 0.827 and 1.56. The cell count in test [1] (setting [9]) was 10700 and 9240 and 9830; in test [1] (setting [10]) it was 10600 and 9270 and 10500. Moreover, the outcome in test [5] was inactive. The z-score in test [2] (setting [11]) is 0.469 (inactive); in test [2] (setting [12]), 0.62; in test [6], 0.65 (inactive) and 0.075 (inactive) and 0.505 (inactive).
